Screens as filed in PubChem.
Only some compounds are listed: those with a hit (about 7.9% of all), similar ones and a draw of the others.
MCF10A rerep – DNA re-replication induction in MCF 10a cells. MCF 10A DNA re-replication, Hoechst nuclear intensity, 48 h. Potency, µM (top dose mostly 46.1 µM), without a hit: at the highest dose activity, positive = re-replication, most hits filed as activators. 2.9% of 350,000 active. AID 624296; note: % of control where 0% means no effect; nearly all actives have a fitted effect of over 50% in size
HT1080 IDH1KD tx – toxicity to HT-1080 IDH1 knockdown cells (counter line) | HT-1080 IDH1 knockdown viability, ATP luminescence, 48 h | Potency, µM (top dose mostly 46.1 µM), for inactives: at the top dose activity, negative = toxicity, actives largely listed as cytotoxic | 2% of 360,000 active | AID 686971;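 note: 0% = DMSO wells and -100% = cell-free medium wells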
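In this qHTS, HT-1080 cells depleted of IDH1 are exposed for 48 h at 37 °C to compound titrations. Toxicity is scored from CellTiter-Glo luminescence, with DMSO as full viability and medium alone as none.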
HT1080NT lethal – kills 2HG-producing HT-1080-NT fibrosarcoma cells; Potency, µM (series often up to 46.1 µM), inactives show top-dose activity, negative = less viability, actives largely listed as cytotoxic; 1.6% of 360,000 active; HT-1080-NT fibrosarcoma viability, CellTiter-Glo ATP luminescence, 48 h; AID 686970;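 note: NT is the 2HG producing partner of a matched IDH1 knockdown line; 0% = DMSO-treated cells and -100% = media-only wells without cells; nearly all actives have a fitted effect of over 55% in size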
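Viability of the 2HG-overproducing fibrosarcoma line after 48 hours of compound exposure at 37 degrees C was determined by luminescence with CellTiter-Glo, and concentration-effect curves were then fitted and categorized.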
KB-V1 MDR tox – KB-V1 MDR subline cytotoxicity; AID 1347076; 3.4% of 400,000 active; Potency, µM (highest dose often 46.1 µM), actives largely listed as cytotoxic; KB-V1 MDR cells viability, CellTiter-Glo, 72 h; note: % is set by controls: 0 for no effect and ±100 for the full control effect; nearly all actives have a fitted effect of over 60% in size
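Cells of the MDR subline KB-V1 are plated, dosed with compound at multiple concentrations, and incubated 72 h at 37 degrees C; CellTiter-Glo is then added and luminescence read after 10 min.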
SW480 rereplic – induces DNA re-replication in SW480 colon adenocarcinoma cells. SW480 DNA re-replication, Hoechst DNA content imaging, 48 h. Potency, µM (series often up to 46.1 µM), for the others: at the top dose re-replication activation, most hits filed as activators. 1.8% of 340,000 active. AID 624297; note: % of control where 0% means no effect; nearly all actives have a fitted effect of over 55% in size
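Treated cells incubate 48 hr (37 C, 5% CO2), are stained 40 min with Hoechst, and nuclear fluorescence is enumerated; a rise in nuclei with high DNA signal marks re-replication.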
KB-3-1 cytotox – KB-3-1 parental cell cytotoxicity | KB-3-1 viability, CellTiter-Glo ATP luminescence, 72 h | Potency, µM (titrated, usually from 46.1 µM), usual class: cytotoxic | 1.4% of 400,000 active | AID 1347075; note: % is set by controls: 0 for no effect and ±100 for the full control effect; nearly all actives have a fitted effect of over 60% in size
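72 h, 37 °C compound treatment of KB-3-1 parental cells; CellTiter-Glo added, 10 min, luminescence read. Data corrected against DMSO-only plates and normalized before curve fitting.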
The depositor's hits bear a star; i = inactive; ? = inconclusive; nt = not tested or not shown; ! = repeats disagree; [ ] = another dose, or the depositor's remark. Calls come from the whole dose curve; as a rule, active = well fitted curve in the direction sought with a large enough effect; inconclusive = small, poorly fitted or top-dose-only effect, or another doubt; inactive = no such curve, though single readings can be large; an effect the other way counts as inactive or inconclusive. Potency is the fitted concentration of half-maximal effect.

SMILES	MCF10A rerep	HT1080 IDH1KD tx	HT1080NT lethal	KB-V1 MDR tox	SW480 rereplic	KB-3-1 cytotox
CCCNC(=O)CN1CCN(S(=O)(=O)c2ccc(Br)s2)CC1	13.8%	-3.2%	-1.1%	?	-5.5%	i
Cc1cc(NCCCCCCCNc2cc(C)nc3cc([N+](=O)[O-])ccc23)c2ccc([N+](=O)[O-])cc2n1	3.66µM*	?	?	20.6µM*	?	?
Cc1ccc(Cl)cc1NS(=O)(=O)c1cc2c(cc1F)NC(=O)CC2	nt	nt	nt	i	nt	i
CC1=CC(C)(C)N(C(=O)CSc2nnc(C)s2)c2ccc(C)cc21	1.3%	7.0%	-3.8%	?	-0.8%	i
COc1cc(C(=O)NC(=S)N(CCc2ccccc2)CCc2ccccc2)cc(OC)c1OC	?	?	-7.5%	2.31µM*	?	?
Cc1cccc(-c2nc(CN3CCCC(C(=O)NC4CCC(C)CC4)C3)c(C)o2)c1 (centres undefined)	?	-24.5%	-26.4%	20.6µM*	?	i
CCCNC(=O)C1(C)CCCN(C(=O)c2cc(C)nn2C(C)(C)C)C1 (centres undefined)	nt	?	16.8%	i	nt	i
Cc1cccc(N2CCN(CCNC(=O)C3COc4ccccc4C3)CC2)c1C (centres undefined)	nt	nt	nt	i	nt	i
CN(C1CCCCC1)S(=O)(=O)c1ccc(S(=O)(=O)N2CCCC2)cc1	-2.3%	5.5%[9.24 µM]	-20.4%	?	0.9%	i
Cc1cccc(C(=O)Nc2cccc(C(=O)N/N=C/c3cccc(C)n3)c2)c1	14.3%	16.3%	1.1%	i	-0.7%	i
O=C(C=Cc1ccccc1)c1c[nH]c2ccccc2c1=O	6.51µM*	?	8.2µM*	7.31µM*	8.2µM*	5.17µM*
Cc1cc(C)cc(OCC(=O)Nc2cccc(S(=O)(=O)NC3=NCCC3)c2)c1	?	-14.5%	-7.0%[9.24 µM]	i	20.6µM*	?
Cc1ccc(/C=N/NC(=O)Cc2ccc(Cl)cc2)c(O)c1	14.5%	18.4µM*	?	7.31µM*	7.31µM*	?
Cn1nc(-c2ccc(N3CCOCC3)c(NS(=O)(=O)c3ccc(Cl)cc3)c2)c2ccccc2c1=O	?	18.4µM*	?	?	-2.2%[9.22 µM]	?
CS(=O)(=O)NNC(=O)c1cc2cc3ccccc3nc2s1	-3.3%	9.9%	4.9%	i	-5.1%	i
Nc1c(N(CCC2=CCCCC2)C(=O)Cc2ccc(F)cc2)c(=O)[nH]c(=O)n1Cc1ccccc1	14.0%	-7.1%	-3.6%	i	?	i
O=C(NCc1ccc2c(c1)OCO2)C1CCN(c2ccc(S(=O)(=O)N3CCCC3)cc2)CC1	2.5%	0.0%	-1.6%	2.59µM*	6.1%	?
O=C(NCCc1ccc(Cl)cc1)c1ccc2c(c1)N(Cc1ccc(F)cc1Cl)C(=O)CS2	nt	nt	nt	?	nt	i
COc1ccc(NC(=O)c2ccc3oc(=O)c(S(=O)(=O)c4ccc(C)cc4)cc3c2)cc1OC	nt	nt	nt	i	nt	i
Cc1ccc(Cl)cc1-n1c(=O)c2sc3ccccc3c2n(Cc2ccccc2)c1=O	nt	nt	nt	i	nt	i
OCCN1CCN(c2ncnc3c2ncn3[C@H]2CN(Cc3ccc4c(c3)OCO4)C[C@@H](CO)O2)CC1	nt	6.6%	?	i	nt	i
Cc1c(C(=O)C(=O)N2CCN(C)CC2)c2ccccc2n1C	1.1%	0.8%	-0.3%	i	-6.2%	i
COc1cccc(OC)c1OCCCNC1CCCC1	-3.0%	-0.3%	-15.4%	i	6.51µM*	i
O=C(c1ccc2c(=O)n(Cc3ccco3)c(=S)[nH]c2c1)N1CCN(Cc2ccccc2)CC1	?	?	-23.3%	20.6µM*	0.7%	?
O=C(/C=C/c1ccc([N+](=O)[O-])cc1)c1cccs1	1.1%	9.9%	2.5%	i	?	i
SMILES	MCF10A rerep	HT1080 IDH1KD tx	HT1080NT lethal	KB-V1 MDR tox	SW480 rereplic	KB-3-1 cytotox
O=C(Nc1cc(Cl)ccc1-n1cncn1)c1ccc([N+](=O)[O-])o1	?	-21.6%	-21.9%	?	20.6µM*	13µM*
CCOC(=O)C1C(=O)NC(c2ccccc2)=NC1c1ccc(F)cc1 (centres undefined)	5.9%	12.0%	20.4%	i	3.2%	i
COc1cc(C2c3cc4c(cc3C3OC(=O)C2C3CO)OCO4)cc(OC)c1OC (centres undefined)	nt	0.0164µM*	0.0103µM*	0.206µM*	nt	?
COc1cc(OC)cc(C(=O)Nc2ccc3c(c2)OCCO3)c1	-1.1%	?	?	9.2µM*!	-1.0%	16.4µM*!
N#Cc1cc2c(nc1SCC(=O)Nc1sc3c(c1C#N)CCC3)CCC2	?	13.1%	21.4%	i	15.0%[9.22 µM]	i
CC(C)(C)c1cc(C(=O)Nc2ccc(F)cc2)n(Cc2ccc(F)cc2)n1	20.6µM*	?	?	?	0.7%	?
COCCNC(=S)N/N=C(\C)c1ccc(OC)cc1	3.9%	21.0%	19.2%	i	-3.6%	i
CCN=C1S/C(=C\c2cn(C(C)=O)nc2-c2ccccc2)C(=O)N1CC	?	-3.4%	21.1%	18.4µM*	-20.1%	i
CSc1ncnc2c1ncn2CCCNCc1cccc2ccccc12	nt	-12.3%	-12.2%	i	nt	i
O=C1c2ccccc2C(=O)N1CCc1c[nH]c2ccc(O)cc12	-2.1%	12.3%	21.8%	?	3.66µM*	i
COCCNC(=O)C1(C)CCN(C(=O)c2cccc(C)c2C)C1 (centres undefined)	nt	14.0%	?	i	nt	i
CNc1oc(-c2ccc(Cl)cc2)nc1P(=O)(c1ccccc1)c1ccccc1	16.4µM*	?	?	?	15.1%	?
CCN(CC)c1ccc(NC(=O)c2ccccc2F)cc1S(=O)(=O)Nc1ccccc1OC	2.0%	-8.0%	2.9%	9.2µM*	-78.7%	i
CC(C)(C)c1ccc(C(=O)Nc2ccc(C(=O)OCc3cc(=O)n4ccsc4n3)cc2)cc1	nt	nt	nt	?	nt	i
Cc1ccc(NC(=O)C2CCN(S(=O)(=O)c3cccs3)CC2)cc1	-14.8%	-19.2%	-7.2%	i	-23.6%[1.84 µM]	i
Cc1ccc(C(=O)Nc2cc(C(C)C)c(O)c(C(C)C)c2)cc1	-2.0%	-9.7%	1.2%	16.4µM*	-0.9%	?
CN(C)CCCOC(=O)N1c2ccccc2C=Cc2ccccc21	-7.9%	-10.2%	-14.3%	i	1.4%	25.9µM*
Cc1ccc(NC(=O)c2ccc(NC(=O)c3ccccc3)cc2)cc1C	24.1%	?	?	18.4µM*	?	23.1µM*
